NPC1 promoter act – activators of NPC1 promoter; Huh7 NPC1 promoter luciferase reporter, 24 h; Potency, µM (titrated, usually from 9.22 µM), inactives show at the top dose activation, most hits filed as activators; 2.4% of 320,000 active; AID 485313; further: % of control where 0% means no effect; nearly all actives have a fitted effect of over 60% in size
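Quantitative HTS used a cell-based reporter: Huh7 cells stably bearing the NPC1 promoter upstream of luciferase were treated with compounds for 24 h, and promoter activation was read as luminescence.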
ELG1 repair inh – blocks ELG1-dependent DNA repair in HEK293T cells | 2.3% of 330,000 active | Potency, µM (top dose mostly 46.1 µM), for inactives: top-dose activity change, negative = inhibition, usual class: inhibitors | AID 504467 | HEK293T ELG1-luciferase reporter, luminescence, 16 h; DNA damage induced by 5-fluorouridine; further: on the % scale 0 is the no-effect control and ±100 the full control effect; nearly all actives have a fitted effect of over 55% in size
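DMSO vehicle served as the neutral condition. Each well held 2,000 cells given 5-fluorouridine plus compound; after 16 hr at 37 °C/5% CO2, ONE-Glo was added and luciferase measured 30 min later.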
SMN2 splice enh – SMN2 splice variant enhancement; AID 1458; HEK293 SMN2-luciferase splicing reporter, luminescence, 30-36 h; 2.8% of 210,000 active; Potency, µM (highest dose often 46.1 µM), for the others: at the highest dose activity change, positive = activation, most hits filed as activators; further: % of control where 0% means no effect; nearly all actives have a fitted effect of over 55% in size
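HEK293 cells carry an SMN2 minigene-luciferase reporter in which exon 7 inclusion puts luciferase in frame. Cells were seeded at 2000 cells/well, attached for 10-12 hours, then exposed to compounds for 30-36 hours at 37C before ONE-Glo luminescence.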
Rab9 prom act – activates the Rab9 promoter; Huh7 Rab9 promoter-luciferase reporter, luminescence, 24 h; Potency, µM (top dose mostly 9.22 µM), without a hit: top-dose activation, negative = inhibition, hits mostly activators; 2.8% of 320,000 active; further: % of control where 0% means no effect; nearly all actives have a fitted effect of over 60% in size
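Cells were plated at 1500 per well in reduced-serum medium with 10% FBS and left 2 h. Compound in DMSO was then added for 24 h at 37 °C. Reporter signal was read by luminescence after 10 min with luciferase detection reagent.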
FLuc modulator – counter-screen for miR-21 project: firefly luciferase inhibitors or activators. P08659. purified FLuc, Km substrates, luminescence inhibition. Potency, µM (titrated, usually from 57.5 µM), for the others: at the top dose activity change, negative = inhibition, usual class: inhibitors. 6.9% of 360,000 active. AID 588342;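 further: plate controls were vehicle for no effect and reference inhibitor for full effect; nearly all actives have a fitted effect of over 55% in size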
Target sequence (P08659 whole entry, looked up): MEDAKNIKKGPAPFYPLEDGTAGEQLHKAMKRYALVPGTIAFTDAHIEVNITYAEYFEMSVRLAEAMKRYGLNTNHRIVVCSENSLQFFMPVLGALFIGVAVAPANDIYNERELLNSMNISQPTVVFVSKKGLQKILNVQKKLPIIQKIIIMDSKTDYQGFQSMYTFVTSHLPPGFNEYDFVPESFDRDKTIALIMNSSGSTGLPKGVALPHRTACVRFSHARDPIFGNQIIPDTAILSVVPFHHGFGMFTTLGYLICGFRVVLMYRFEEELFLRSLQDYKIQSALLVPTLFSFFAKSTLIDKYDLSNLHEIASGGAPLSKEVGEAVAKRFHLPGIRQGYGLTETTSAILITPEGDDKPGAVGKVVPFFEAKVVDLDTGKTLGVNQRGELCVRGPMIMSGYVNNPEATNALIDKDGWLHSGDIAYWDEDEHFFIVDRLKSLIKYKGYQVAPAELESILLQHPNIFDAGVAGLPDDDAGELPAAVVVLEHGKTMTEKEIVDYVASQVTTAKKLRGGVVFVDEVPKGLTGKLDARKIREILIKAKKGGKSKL
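Purified P. pyralis luciferase, 10 nM final, with Km-level 10 uM D-luciferin and 10 uM ATP in 50 mM Tris acetate pH 7.5, 10 mM Mg acetate, 0.01% Tween-20, 0.05% BSA; 6-point qHTS titration about 60 µM downward; luminescence read.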
ELG1 genotox – induces genotoxicity in HEK293T cells with luciferase-tagged ELG1. HEK293T ELG1-luciferase reporter, luminescence, 16 h. Potency, µM (series often up to 46 µM), for the others: at the top dose activity change, positive = activation, most hits filed as activators. 1.3% of 330,000 active. AID 504466; further: % of control where 0% means no effect; nearly all actives have a fitted effect of over 60% in size
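16 hr compound incubation (37 °C, 5% CO2) of HEK293T cells carrying luciferase-tagged ELG1; luciferase then measured by ONE-Glo luminescence after 30 min at RT.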
* marks the source's active call; other numbers are inactive results; ? = inconclusive; / = no result given; [ ] = another dose, or the depositor's remark. An excerpt weighted towards active compounds, which were near 9.2% of everything screened. The call rests on the fitted dose curve; in most records, active means well fitted curve in the direction sought with a large enough effect; inconclusive means small, poorly fitted or top-dose-only effect, or another doubt; inactive means no such curve, though single readings can be large; an effect the other way counts as inactive or inconclusive. Potency means the concentration at half of the fitted maximal effect.

SMILES	NPC1 promoter act	ELG1 repair inh	SMN2 splice enh	Rab9 prom act	FLuc modulator	ELG1 genotox
c1ccn2cc(CSc3nnc4ccccn34)nc2c1	3.5µM*	?	17%	1µM*	13µM*	10µM*
COc1cccc(NC(=O)CSC2=Nc3ccccc3C3=NC(CC(=O)NCCc4ccccc4)C(=O)N23)c1 (stereo not drawn)	/	/	/	/	-9%	/
O=C(Oc1ccc(C(=S)N2CCOCC2)cc1Cl)c1ccccc1F	-4%	?	/	-5%	?	-1%
O=C(Cn1ncc2c([nH]c3ccccc32)c1=O)NCCCN1CCN(c2ccc(F)cc2)CC1	/	/	/	/	1%	/
Cc1ccc(NC(=O)CSc2nn(-c3ccccc3)c(=S)s2)cc1S(=O)(=O)N(C)C	-16%	23µM*	-85%	-22%	-2%	2%
COc1ccccc1C(=O)N/N=C/c1cnc2ccccc2n1	?	?	16µM*	?	?	?
CCOc1ccc(-c2nc(Cn3c(=O)cc(C)c4c(C)nn(-c5ccc(C)cc5)c43)c(C)o2)cc1	/	/	/	/	0%	/
COc1ccc(/C=N/Nc2ccccn2)cc1OC	?	?	/	?	7.6µM*	?
O=C(OCC(=O)c1ccccc1Br)c1ccncc1	0%	-8%	4%	-3%	11µM*	-7%
CCCC(=O)Nc1cc(-c2nc3ncccc3o2)ccc1C	2%	14%	6%	-1%	-12%	11%
COc1ccccc1/C=N/NC(=O)c1cccc(OC(F)(F)C(F)F)c1	-1%	0%	19%	-2%	12µM*	1%
Fc1ccc(-c2csc(-c3nc(-c4ccc(Br)s4)cs3)n2)cc1	/	/	-1%	/	2%	/
CCCCOc1ccc(C(=O)N2CCCC2)cc1	21%	?	11µM*	25%	?	18µM*
CCOC(=O)c1c(C)[nH]c(C2=NNC(=Nc3ccccc3OC)SC2)c1C	2.5µM*	?	11µM*	?	9.5µM*	-1%
CCCNC(=O)C(Cc1cccc(OC)c1)NC(=O)c1ccc(C(C)(C)C)cc1 (stereo not drawn)	0%	?	/	-9%	0%	2%
CC(C)c1ccc(N=C2NN=C(c3cccs3)CS2)cc1	2µM*	?	13µM*	0.71µM*	6µM*	?
O=C(NCc1ccccc1)c1ccc2nc(N3CCOCC3)sc2c1	1%	7%	/	20%	?	9%
CN(C)c1nc(N(C)C)nc(N(C#N)CN2C(=O)c3ccccc3S2(=O)=O)n1	2%	3%	-7%	3%	-3%	-5%
CS(=O)(=O)Nc1ccc(C2=NN(S(C)(=O)=O)C(c3ccccc3)C2)cc1 (stereo not drawn)	8%	?	?	18%	-18%	7%
COc1ccc(C)cc1NC(=O)NC1CCCCCCC1	-2%	4%	/	0%	15µM*	-1%
O=C(NCC(c1cccnc1)N1CCN(c2ccccc2F)CC1)OCc1ccccc1 (stereo not drawn)	1%	23µM*	-73%	-4%	-1%	-20%
c1ccc(COc2ccccc2CNC23CC4CC(CC(C4)C2)C3)cc1	-2%	?	-88%	-6%	-1%	-11%
CCCCNc1nnc(SCC(=O)N2CCN(S(=O)(=O)c3ccc4ccccc4c3)CC2)s1	0%	23µM*	-23%	-2%	7%	-9%
CCOc1ccc(CN(C)C(C)C(=O)NCCc2ccc(F)cc2)cc1 (stereo not drawn)	-1%	?	/	-3%	-2%	-11%
CCOc1ccc(C(=O)NC(=S)Nc2cccc(NC(=O)c3ccco3)c2)cc1[N+](=O)[O-]	0%	23µM*	4%	-5%	-1%	-3%
SMILES	NPC1 promoter act	ELG1 repair inh	SMN2 splice enh	Rab9 prom act	FLuc modulator	ELG1 genotox
Cc1ccc(Oc2cnc3ccccc3n2)cc1	?	22%	5%	?	12µM*	7%
O=C(Nc1ccc(N2CCCCC2)cc1)c1cccnc1Cl	22%	?	-6%	?	?	21µM*
Cc1ccc(-n2nnnc2SCn2nnc3ccccc3c2=O)cc1	?	?	5%	3.5µM*	13µM*	16µM*
CCOC(=O)c1ccc(NC(=O)CSC2=NN3CCCC(=O)N=C3S2)cc1	-4%	-29%	/	-4%	4%	-1%
O=C(COC(=O)CNC(=O)C1CCCCC1)Nc1ccc2c(c1)OCCO2	0%	1%	-3%	2%	19µM*	6%
C=CCOc1ccc(C=Nc2ccc(C)c(Cl)c2)c(O)c1	0%	-1%	4%[1.84 µM]	2%	?	1%
CCC(=O)N1CCc2cc(CNC(=O)C(CC)c3ccccc3)ccc21 (stereo not drawn)	/	/	/	/	7%	/
CC(C)(C)n1cnc2cc(NC(=O)c3ccc(Cl)cc3)ccc21	0.56µM*	?	/	0.5µM*	4.8µM*	2.9µM*
Cc1cc(C(=O)N2CCc3c([nH]c4ccccc34)C2c2cccc(Cl)c2)nn1C (stereo not drawn)	1%	?	/	-1%	-10%	-11%
COc1ccc(-n2nc(C)c3sc(C)nc3c2=O)cc1	-3%	30%	/	2%	-1%	6%
Cc1nn(CCCC(=O)Nc2cccc(F)c2)c(=O)c2c1sc1ccccc12	/	/	/	/	15µM*	/
COc1ccc(OC)c(NC(=O)c2cc3ccccc3o2)c1	15%	6%	/	0%	-15%	?
CC(=O)N1CCN(c2ccccc2NC(=O)c2cc3ccccc3o2)CC1	15%	15µM*	/	13%	-17%	-8%
Cc1cc(NS(=O)(=O)c2ccc(NC(=O)c3ccc([N+](=O)[O-])s3)cc2)nc(C)n1	/	?	/	/	/	-4%
CC(NC(=S)NCCc1ccccc1)C(c1cccs1)N1CCN(Cc2ccccc2)CC1 (stereo not drawn)	-2%	?	-67%	-7%	2%	-4%
Cc1ccc2c(c1)cc1c(=O)n(Cc3cccc(Cl)c3)nc(C)n12	/	/	-7%	/	1%	/
O=C1C(c2ccccc2)=[N+]([O-])c2ccccc21	13%	?	/	22%	12µM*	?
COCc1nc2oc3ccc(F)cc3c(=O)c2cc1C(=O)OC	2.8µM*	?	/	?	?	?
COc1ccc(NC(=O)CN(C)C(=O)c2cc(-c3ccco3)nc3ccccc23)cc1	-3%	18µM*	/	-1%	17µM*	-9%
Cc1nn(-c2ccccc2)c2c1N(CC(=O)N1CCN(c3ccccc3F)CC1)C(=O)CS2	/	/	/	/	-15%	/
O=C(Nc1ccc(C(F)(F)F)cc1)c1cccnc1N1CCOCC1	-4%	-11%	1%	0%	-2%	0%

Compound activity from PubChem BioAssay.
